# Test results: PubChem BioAssay AID504727 (Broad Institute, 2011)
# The source made the active and inactive calls.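 The calls were made as follows: active = fitted half-maximal concentration AC50 at or below ten times the highest valid tested dose, with signal falling as DNA is displaced (actives reach about 34 µM in these data); inconclusive = flat fit at moderate signal loss, or poor fit quality; inactive = the rest, including signal rising instead of falling.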
# Test: DNA intercalators displacing acridine orange, dose response, artefact control for KSHV LANA DNA-binding inhibitor project, biochemical, fluorescence polarization, cherry-picked samples, set 2 (AID 504727)
# Details: AC50: Acridine orange-DNA displacement; series mostly up to 35 µM
row,SMILES,AC50
1,Cc1cccc(N2C(=O)c3cccc4c(N(C)CCO)ccc(c34)C2=O)c1,inactive
2,Cc1cc(=O)c2c([nH]1)c(C)cc1[nH]c(C)c(C)c12,inactive
3,CCc1ccc[n+](-c2[nH]c(=O)sc2/C=N/NC([S-])=Nc2ccccc2)c1,14.8 µM (active)
4,CC(Sc1nc2ccccc2s1)C(=O)Nc1nnc(C(C)C)s1 (configuration not stated),inactive
5,O=C(COc1ccccc1Cc1ccccc1)NCCCN1CCOCC1,33.9 µM (active)
6,O=C(O)c1ccc(NS(=O)(=O)c2ccc3c(c2)C2C=CCC2C(c2ccccc2F)N3)cc1 (configuration not stated),inactive
7,Cc1c(C)n(CCC(=O)O)c2ccccc12,inactive
8,COCCN(C(=O)CN1CCCc2ccccc21)c1c(N)n(Cc2ccccc2)c(=O)[nH]c1=O,inactive
9,COc1cccc(C2CC(=O)Nc3cc4c(cc32)CCC4)c1 (configuration not stated),inactive
10,CCN(CC(=O)Nc1c(F)cccc1F)C(=O)CCCc1cccs1,inactive
11,CCN(Cc1ccccc1)S(=O)(=O)c1cc2[nH]c(=O)c(=O)[nH]c2cc1C,inactive
12,COc1cccc(OCCNc2ccc([N+](=O)[O-])cn2)c1,inactive
13,Cc1cc2nc3c(=O)n(C4CCCCC4)c(=O)[nH]c3nc2cc1N,10.6 µM (active)
14,O=C(O)c1ccccc1NS(=O)(=O)c1ccc(N/N=C/c2ccc(O)c(O)c2)c([N+](=O)[O-])c1,inactive
15,CCC1(c2ccccc2)NC(=O)N(CC(=O)Nc2ccc(OC)nc2)C1=O (configuration not stated),7.64 µM (active)
16,O=C(CN1C(=O)/C(=C/c2ccco2)SC1=S)Nc1ccc(O)c(C(=O)O)c1,inactive
17,COc1ccc2c3c(cccc13)C(=O)CC2,6.92 µM (active)
